These results are taken from PubChem BioAssay (Tox21).

Records with an inconclusive call do not appear. A call without a number means that no potency is given here. The source made the active and inactive calls. Calls come from the whole dose curve; as a rule, active = well fitted activation curve with a large enough effect in the repeat runs; inconclusive = weak or mixed curves, or effect the other way; inactive = no such curve, though single readings can be large or run the other way.

A short description of the assay: qHTS assay to identify small molecule agonists of the retinoic acid receptor (RAR) signaling pathway (AID 1159553). To be noted: C3RL4 RARE luciferase reporter, agonist, 6 h; series mostly up to 73.3 µM. Summed up:
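Seed C3RL4 reporter cells at 1,000 per well and incubate overnight at 37 C. Add compounds in DMSO, incubate 6 hr. Add luciferase reagent, wait 30 min at room temperature, read luminescence.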
For orientation: In qHTS, concentration-response curves come from the screen itself.
For `CC(=O)Nc1cccc(C)c1`, the Potency entry is “inactive”.

As to `Cc1ccc2ccc(Cl)cc2n1`, the Potency result was “inactive”. Take `CC(=O)OC(C)OC(=O)C(C)c1ccc(-c2ccccc2)c(F)c1` (stereo not given): the Potency entry is “inactive”. As for `COc1ccc2c(c1)C(=O)N(CCc1ccc(S(=O)(=O)NC(=O)NC3CCCCC3)cc1)C(=O)C2(C)C`, the Potency result is “inactive”. For `COc1ccc(-c2cc(=O)c3c(O)cc(O[C@@H]4O[C@H](CO[C@@H]5O[C@@H](C)[C@H](O)[C@@H](O)[C@H]5O)[C@@H](O)[C@H](O)[C@H]4O)cc3o2)cc1O`, the Potency entry is “inactive”.
